The results in this text go back to PubChem BioAssay.

Calls of active or inactive are those of the source.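 Rule for the calls: active = viability at or below 10% of carrier control in both of two separate runs; inconclusive = viability at or below 10% in only one of the two runs; inactive = the rest.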

The nature of this assay: reduced viability of SK-BR-3 breast cancer cells – cell-based, 24 h, human, pilot screen (AID 572).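 Note: compound exposure lasted between 18 and 24 h rather than exactly 24 h; 100% = carrier-treated control wells.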 Particulars: SK-BR-3 viability, CellTiter-Glo luminescence, at 10 µM, active compounds read low.
As to `Cc1ccc2[nH]c3c(c2c1)CCc1cn[nH]c1-3`, the viability is 132% (inactive).
For `COc1ccc(C(=O)Nn2c(C3CCC3)nc3ccccc3c2=O)c(OC)c1`, the viability was 93.5% (inactive).
As for `CCOC(=O)CSc1nnc(CCc2nc3ccccc3[nH]2)n1C`, the figure is 118% (inactive); as for `COC(=O)c1[nH]c2cc(OC)ccc2c1NC(=O)CCN1CCCCC1`, 85% (inactive).
The result for `Nc1nnc(C(=O)c2ccccc2N)s1` reads 108% (inactive); that for `CCn1c(C(=O)OC)cc2c1ccn2-c1ccc(F)cc1`, 91% (inactive).
`CC(C)C(NC(=O)c1ccco1)C(=O)NCC(c1ccco1)N1CCCCC1` (configuration not stated): the viability is 96.5% (inactive).
Consider `Cc1cc2ccccn2c1C(=O)c1ccncc1`, for which the viability was 114% (inactive).
Regarding `CCCCc1c(O)nc(SCCN(C)C)n(-c2ccccc2)c1=O`, the viability is 93.5% (inactive).
For the compound `COc1ccccc1N1CCN(c2nc3ccccc3nc2C(C#N)C(=O)OC(C)C)CC1` (configuration not stated), the viability was 77% (inactive).
Take `CC1CCN(Cc2ccc(-c3nn[nH]n3)cc2)CC1`: the viability is 116% (inactive).
Take `CCCCCc1c(C)nc(N2CCc3ccccc32)[nH]c1=O`: the viability is 92.5% (inactive).
Regarding `COc1cccc(-n2c(SC3CCOC3=O)nc3ccccc3c2=O)c1` (configuration not stated), the viability was 94.5% (inactive).
In the case of `O=C(Nc1ccccc1C(=O)N1CCCCCC1)c1cccc(S(=O)(=O)N2CCOCC2)c1`, the viability was 95.5% (inactive).
As for `COc1cc(OC)cc(C(=O)NCCN2CCOCC2)c1`, the figure is 105% (inactive); as for `Cc1ccc(C)c(NC(=O)CC(NCCCN2CCOCC2)C(=O)O)c1` (configuration not stated), 94% (inactive).
As for `O=C(CN(C(=O)CCC(=O)Nc1nccs1)c1ccccc1F)NCC1CCCO1` (configuration not stated), the viability was 110% (inactive).
